Source: the supplement of paper PMC4466140

biological target: AgAbp1; assay: SPOT peptide array binding signal intensity (averaged, normalized) (arbitrary units (background-subtracted, floor 0; scale differs between SH3 domains)); higher = stronger binding of the SH3 domain to the peptide
Description: (§1)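 GST-tagged SH3 domains from S. cerevisiae (Sc), A. gossypii (Ag), C. albicans (Ca) and S. pombe (Sp) were incubated at 10 ug/ml overnight at 4 C on cellulose SPOT membranes carrying 292 synthetic 15-mer peptides mined from the S. cerevisiae proteome (cysteines replaced by serines). Binding was detected with anti-GST antibody, HRP secondary and chemiluminescence, quantified with Genespotter, and reported as normalized spot intensities averaged over biological replicates.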

Binder | SPOT peptide array binding signal intensity
RLPAPPPPPRRGPAP | 51.5

biological target: AgBbc1; assay: as above
Description: as §1

Binder | SPOT peptide array binding signal intensity
RLPAPPPPPRRGPAP | 909

biological target: AgBem1-D1; assay: as above
Description: as §1

Binder | SPOT peptide array binding signal intensity
RLPAPPPPPRRGPAP | 140

biological target: AgBzz1-D1; assay: as above
Description: as §1

Binder | SPOT peptide array binding signal intensity
RLPAPPPPPRRGPAP | 624

biological target: AgBzz1-D2; assay: as above
Description: as §1

Binder | SPOT peptide array binding signal intensity
RLPAPPPPPRRGPAP | 154

biological target: AgCyk3; assay: as above
Description: as §1

Binder | SPOT peptide array binding signal intensity
RLPAPPPPPRRGPAP | 3

biological target: AgFus1; assay: as above
Description: as §1

Binder | SPOT peptide array binding signal intensity
RLPAPPPPPRRGPAP | 6

biological target: AgHof1; assay: as above
Description: as §1

Binder | SPOT peptide array binding signal intensity
RLPAPPPPPRRGPAP | 112

biological target: AgHse1; assay: as above
Description: as §1

Binder | SPOT peptide array binding signal intensity
RLPAPPPPPRRGPAP | 28.5

biological target: AgLsb1; assay: as above
Description: as §1

Binder | SPOT peptide array binding signal intensity
RLPAPPPPPRRGPAP | 5.25

biological target: AgLsb4; assay: as above
Description: as §1

Binder | SPOT peptide array binding signal intensity
RLPAPPPPPRRGPAP | 412

biological target: AgMyo5; assay: as above
Description: as §1

Binder | SPOT peptide array binding signal intensity
RLPAPPPPPRRGPAP | 550

biological target: AgNbp2; assay: as above
Description: as §1

Binder | SPOT peptide array binding signal intensity
RLPAPPPPPRRGPAP | 7.5

biological target: AgRvs167; assay: as above
Description: as §1

Binder | SPOT peptide array binding signal intensity
RLPAPPPPPRRGPAP | 123

biological target: AgSho1; assay: as above
Description: as §1

Binder | SPOT peptide array binding signal intensity
RLPAPPPPPRRGPAP | 4

biological target: AgSla1-D1-D2; assay: as above
Description: as §1

Binder | SPOT peptide array binding signal intensity
RLPAPPPPPRRGPAP | 5

biological target: AgSla1-D3; assay: as above
Description: as §1

Binder | SPOT peptide array binding signal intensity
RLPAPPPPPRRGPAP | 10

biological target: CaAbp1-D1; assay: as above
Description: as §1

Binder | SPOT peptide array binding signal intensity
RLPAPPPPPRRGPAP | 150

biological target: CaAbp1-D2; assay: as above
Description: as §1

Binder | SPOT peptide array binding signal intensity
RLPAPPPPPRRGPAP | 17

biological target: CaBbc1; assay: as above
Description: as §1

Binder | SPOT peptide array binding signal intensity
RLPAPPPPPRRGPAP | 770

biological target: CaBem1-D1; assay: as above
Description: as §1

Binder | SPOT peptide array binding signal intensity
RLPAPPPPPRRGPAP | 1820

biological target: CaBzz1-D1; assay: as above
Description: as §1

Binder | SPOT peptide array binding signal intensity
RLPAPPPPPRRGPAP | 3030

biological target: CaBzz1-D2; assay: as above
Description: as §1

Binder | SPOT peptide array binding signal intensity
RLPAPPPPPRRGPAP | 1540

biological target: CaCyk3; assay: as above
Description: as §1

Binder | SPOT peptide array binding signal intensity
RLPAPPPPPRRGPAP | 326

biological target: CaFus1; assay: as above
Description: as §1

Binder | SPOT peptide array binding signal intensity
RLPAPPPPPRRGPAP | 26.5

biological target: CaHof1; assay: as above
Description: as §1

Binder | SPOT peptide array binding signal intensity
RLPAPPPPPRRGPAP | 39

biological target: CaHse1; assay: as above
Description: as §1

Binder | SPOT peptide array binding signal intensity
RLPAPPPPPRRGPAP | 5.25

biological target: CaLsb1; assay: as above
Description: as §1

Binder | SPOT peptide array binding signal intensity
RLPAPPPPPRRGPAP | ≤ 0

biological target: CaLsb4; assay: as above
Description: as §1

Binder | SPOT peptide array binding signal intensity
RLPAPPPPPRRGPAP | 560

biological target: CaMyo5; assay: as above
Description: as §1

Binder | SPOT peptide array binding signal intensity
RLPAPPPPPRRGPAP | 19.5

biological target: CaNbp2; assay: as above
Description: as §1

Binder | SPOT peptide array binding signal intensity
RLPAPPPPPRRGPAP | 63.5

biological target: CaRvs167; assay: as above
Description: as §1

Binder | SPOT peptide array binding signal intensity
RLPAPPPPPRRGPAP | 223

biological target: CaRvs167-3; assay: as above
Description: as §1

Binder | SPOT peptide array binding signal intensity
RLPAPPPPPRRGPAP | 9.25

biological target: CaSho1; assay: as above
Description: as §1

Binder | SPOT peptide array binding signal intensity
RLPAPPPPPRRGPAP | 11

biological target: CaSla1-D1-D2; assay: as above
Description: as §1

Binder | SPOT peptide array binding signal intensity
RLPAPPPPPRRGPAP | 2140

biological target: CaSla1-D3; assay: as above
Description: as §1

Binder | SPOT peptide array binding signal intensity
RLPAPPPPPRRGPAP | 20.2

biological target: ScAbp1; assay: as above
Description: as §1

Binder | SPOT peptide array binding signal intensity
RLPAPPPPPRRGPAP | 53

biological target: ScBbc1; assay: as above
Description: as §1

Binder | SPOT peptide array binding signal intensity
RLPAPPPPPRRGPAP | 198

biological target: ScBem1-D1; assay: as above
Description: as §1

Binder | SPOT peptide array binding signal intensity
RLPAPPPPPRRGPAP | 3.5

biological target: ScBzz1-D1; assay: as above
Description: as §1

Binder | SPOT peptide array binding signal intensity
RLPAPPPPPRRGPAP | 222

biological target: ScBzz1-D2; assay: as above
Description: as §1

Binder | SPOT peptide array binding signal intensity
RLPAPPPPPRRGPAP | 47.5

biological target: ScCyk3; assay: as above
Description: as §1

Binder | SPOT peptide array binding signal intensity
RLPAPPPPPRRGPAP | 5

biological target: ScFus1; assay: as above
Description: as §1

Binder | SPOT peptide array binding signal intensity
RLPAPPPPPRRGPAP | ≤ 0

biological target: ScHof1; assay: as above
Description: as §1

Binder | SPOT peptide array binding signal intensity
RLPAPPPPPRRGPAP | 175

biological target: ScHse1; assay: as above
Description: as §1

Binder | SPOT peptide array binding signal intensity
RLPAPPPPPRRGPAP | 173

biological target: ScLsb1; assay: as above
Description: as §1

Binder | SPOT peptide array binding signal intensity
RLPAPPPPPRRGPAP | 27.2

biological target: ScLsb2; assay: as above
Description: as §1

Binder | SPOT peptide array binding signal intensity
RLPAPPPPPRRGPAP | 5.5

biological target: ScLsb3; assay: as above
Description: as §1

Binder | SPOT peptide array binding signal intensity
RLPAPPPPPRRGPAP | 832

biological target: ScLsb4; assay: as above
Description: as §1

Binder | SPOT peptide array binding signal intensity
RLPAPPPPPRRGPAP | 413

biological target: ScMyo3; assay: as above
Description: as §1

Binder | SPOT peptide array binding signal intensity
RLPAPPPPPRRGPAP | 881

biological target: ScMyo5; assay: as above
Description: as §1

Binder | SPOT peptide array binding signal intensity
RLPAPPPPPRRGPAP | 795

biological target: ScNbp2; assay: as above
Description: as §1

Binder | SPOT peptide array binding signal intensity
RLPAPPPPPRRGPAP | 30.5

biological target: ScPex13; assay: as above
Description: as §1

Binder | SPOT peptide array binding signal intensity
RLPAPPPPPRRGPAP | 502

biological target: ScRvs167; assay: as above
Description: as §1

Binder | SPOT peptide array binding signal intensity
RLPAPPPPPRRGPAP | 795

biological target: ScSho1; assay: as above
Description: as §1

Binder | SPOT peptide array binding signal intensity
RLPAPPPPPRRGPAP | 188

biological target: ScSla1-D1-D2; assay: as above
Description: as §1

Binder | SPOT peptide array binding signal intensity
RLPAPPPPPRRGPAP | 3480

biological target: ScSla1-D3; assay: as above
Description: as §1

Binder | SPOT peptide array binding signal intensity
RLPAPPPPPRRGPAP | 3.5

biological target: SpAbp1-D1; assay: as above
Description: as §1

Binder | SPOT peptide array binding signal intensity
RLPAPPPPPRRGPAP | 69

biological target: SpBbc1; assay: as above
Description: as §1

Binder | SPOT peptide array binding signal intensity
RLPAPPPPPRRGPAP | 20

biological target: SpBzz1-D1; assay: as above
Description: as §1

Binder | SPOT peptide array binding signal intensity
RLPAPPPPPRRGPAP | 4030

biological target: SpBzz1-D2; assay: as above
Description: as §1

Binder | SPOT peptide array binding signal intensity
RLPAPPPPPRRGPAP | 64.8

biological target: SpCyk3; assay: as above
Description: as §1

Binder | SPOT peptide array binding signal intensity
RLPAPPPPPRRGPAP | 57

biological target: SpHof1; assay: as above
Description: as §1

Binder | SPOT peptide array binding signal intensity
RLPAPPPPPRRGPAP | 115

biological target: SpHof1-2; assay: as above
Description: as §1

Binder | SPOT peptide array binding signal intensity
RLPAPPPPPRRGPAP | 166

biological target: SpHof1-3; assay: as above
Description: as §1

Binder | SPOT peptide array binding signal intensity
RLPAPPPPPRRGPAP | 1070

biological target: SpHse1; assay: as above
Description: as §1

Binder | SPOT peptide array binding signal intensity
RLPAPPPPPRRGPAP | 2.25

biological target: SpLsb1; assay: as above
Description: as §1

Binder | SPOT peptide array binding signal intensity
RLPAPPPPPRRGPAP | 12.2

biological target: SpLsb4; assay: as above
Description: as §1

Binder | SPOT peptide array binding signal intensity
RLPAPPPPPRRGPAP | 1800

biological target: SpMyo1; assay: as above
Description: as §1

Binder | SPOT peptide array binding signal intensity
RLPAPPPPPRRGPAP | 510

biological target: SpNbp2; assay: as above
Description: as §1

Binder | SPOT peptide array binding signal intensity
RLPAPPPPPRRGPAP | 12

biological target: SpPex13; assay: as above
Description: as §1

Binder | SPOT peptide array binding signal intensity
RLPAPPPPPRRGPAP | ≤ 0

biological target: SpRvs167; assay: as above
Description: as §1

Binder | SPOT peptide array binding signal intensity
RLPAPPPPPRRGPAP | 1170

biological target: SpSla1-D1-D2; assay: as above
Description: as §1

Binder | SPOT peptide array binding signal intensity
RLPAPPPPPRRGPAP | 339

biological target: SpSla1-D3; assay: as above
Description: as §1

Binder | SPOT peptide array binding signal intensity
RLPAPPPPPRRGPAP | ≤ 0
